GLP-1R inv ag – inverse agonists of human GLP-1 receptor. P43220. HEK293 GLP-1R CRE-luciferase, luminescence, 24 h; GLP-1R form is constitutively active. Potency, µM (highest dose often 38.3 µM), without a hit: at the highest dose activity change, negative = inhibition, hits mostly inhibitors. 410,000 tested, 1.6% active; also: % is scaled to controls: 0 for no effect and ±100 for the full control effect; nearly all actives have a fitted effect of over 55% in size
Target sequence (P43220 whole entry, looked up): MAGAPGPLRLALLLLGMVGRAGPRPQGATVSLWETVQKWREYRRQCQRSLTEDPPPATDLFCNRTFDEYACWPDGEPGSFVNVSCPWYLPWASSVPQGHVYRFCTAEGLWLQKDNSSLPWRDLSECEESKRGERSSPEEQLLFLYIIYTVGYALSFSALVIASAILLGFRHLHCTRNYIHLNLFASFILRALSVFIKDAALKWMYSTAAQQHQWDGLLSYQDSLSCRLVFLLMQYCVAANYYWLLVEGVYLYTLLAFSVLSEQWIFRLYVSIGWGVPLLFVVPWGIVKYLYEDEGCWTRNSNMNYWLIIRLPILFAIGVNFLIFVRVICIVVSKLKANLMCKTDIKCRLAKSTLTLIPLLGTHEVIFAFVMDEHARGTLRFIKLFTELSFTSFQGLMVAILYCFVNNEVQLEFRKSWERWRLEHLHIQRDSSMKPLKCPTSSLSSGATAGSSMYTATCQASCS
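Inverse agonism was detected as reduced cAMP-driven luciferase luminescence after 24 h compound treatment. The cells were HEK293 clones expressing constitutively active human GLP-1R with the reporter. Reporter-only and GPR119 cell lines served as counterscreen controls.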
GLP1R ag – activates the human GLP-1 receptor | P43220 | HEK293 GLP-1R CRE-luciferase, luminescence, 4-6 h; cells express a hypersensitive GLP-1R form | Potency, µM (highest dose often 45.6 µM), for inactives: top-dose activation, most hits filed as activators | 380,000 tested, 0.007% active; also: % of control where 0% means no effect
HEK293 tox – cytotoxic in the GLP-1 receptor inverse agonist counter-screen; HEK293 cAMP-luciferase reporter cells, luminescence, 24 h; Potency, µM (top dose mostly 38.3 µM), without a hit: at the highest dose activity change, negative = inhibition, actives largely listed as inhibitors; 410,000 tested, 0.13% active; AID 624418;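 also: loss of luciferase light is scored as toxicity; % is scaled to controls: 0 for no effect and ±100 for the full control effect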
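Quantitative HTS format, 1536 wells, 200 cells/uL seeded. Compounds: 23 nL, 24 h, 37 °C. Detection: luciferase reagent, luminescence at 12 min RT; decreased signal taken as cytotoxic.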
PTHR1 agonist – PTHR1 (human) receptor agonism. HEK293 GP2 PTHR1 cells, GloSensor cAMP luminescence, 1 h. Potency, µM (top dose mostly 115 µM), without a hit: top-dose activation, most hits filed as activators. AID 743266. Q03431. 410,000 tested, 0.075% active; also: nearly all actives have a fitted effect of over 55% in size
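HEK-293-derived GP2 cells expressing PTHR1 and a GloSensor cAMP reporter, 3,000/well, plated overnight, given luciferin plus IBMX (each 0.5 mM as added) for 1 h at 37 °C, then compound for 1 h at 37 °C. Luminescence was read after 15 min at room temperature.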
Active calls of the source: *; i = inactive; ? = inconclusive; nt = not tested or not shown; [ ] = another dose, or the depositor's remark. The list is not random: actives were taken first. Their share in the collection is about 1.7%. Calls follow the shape of the dose curve; as a rule, active = well fitted curve in the direction sought with a large enough effect; inconclusive = small, poorly fitted or top-dose-only effect, or another doubt; inactive = no such curve, though single readings can be large; an effect the other way counts as inactive or inconclusive. Potency is read from the fitted curve at half-maximal effect.

SMILES	GLP-1R inv ag	GLP1R ag	HEK293 tox	PTHR1 agonist
Cc1c(Cl)cccc1NS(=O)(=O)c1ccccc1	10µM*	10%	19%	-9%
Cc1cccc(N2CCN(C(=O)c3ccc(S(=O)(=O)N(C)c4ccccc4)cc3)CC2)c1C	1µM*	3%	-25%	-87%
CCC(=O)N1CCc2cc(S(=O)(=O)NC(C(=O)Nc3cc(OC)cc(OC)c3)C(C)C)ccc21 (stereo unspecified)	5%	nt	-6%	i
O=C(NCCc1ccccc1)c1nn(-c2ccc(F)cc2)nc1CO	10%	nt	2%	i
COc1cc(OC)cc(C(=O)NCCc2csc(-c3cccc(C)c3)n2)c1	?	nt	-4%	i
Cc1ccc(C(=O)NC2CCCCCCC2)c(Cl)c1	4µM*	0%	6%	-47%
CCN(CC)CCCCN1c2ccccc2Sc2ccccc21	5µM*	-2%	?	?
C[C@@H](C(=O)Nc1ccc2ccccc2c1)[C@H]1C[C@]1(C)[C@H](NC(=O)OCc1ccccc1)c1ccccc1	?	-5%	-31%	-18%
O=C(NCc1ccccc1F)C(=O)NCC(c1ccc2c(c1)OCO2)N1CCOCC1 (stereo unspecified)	1%	nt	0%	-10%
CSc1ccc(CN(C)C(=O)C(c2ccccc2)c2ccccc2)cc1	10µM*	21%	-28%	-10%
CN(C)CCNC(=O)c1cccc2ccc(-c3ccc(-c4ccccc4)cc3)nc12	?	2%	?	i
Cn1c(=O)c2c(-c3ccccc3)n3c(c2n(C)c1=O)C(c1ccccc1[N+](=O)[O-])Nc1ccccc1-3 (stereo unspecified)	5%	nt	-11%	-16%
Cc1c(CCOC(=O)C2C3CC4CC(C3)CC2C4)sc[n+]1CC(=O)c1ccc(Br)cc1 (stereo unspecified)	11µM*	-55%	?	-17%
COc1ccccc1NC(=O)CCn1nc(-c2ccccc2OC)c2c(C)cc(C)nc21	?	-2%	2%	-1%
CCc1ccccc1NC(=S)NCCSc1ccc(Cl)cc1	7.1µM*	11%	?	-28%
C/C=C/c1ccc(OCCCCN2CC(C)CC(C)C2)c(OC)c1 (stereo unspecified)	11µM*	-1%	?	-9%
CC(=O)Nc1ccn(C2COC(COC(=O)c3ccccc3)O2)c(=O)n1 (stereo unspecified)	nt	8%	nt	nt
CN(C)c1ccc(NC(=S)c2ccccn2)cc1	5.6µM*	-16%	-27%	-24%
CN(Cc1ccccc1N1CCCC1)C(=O)c1cc2cc(Cl)ccc2o1	?	7%	2%	-65%
C=CCN=c1scc(-c2ccccc2)n1/N=C/c1ccccn1	11µM*	11%	?	-32%
COc1cccc(C(=O)c2sc(NC(C)C)nc2N)c1	3.5µM*	-27%	?	-25%
Cc1cccc(NC(=S)NC(=O)c2cccs2)n1	10µM*	?	?	i
CCOC(=O)C1CCCN(C(=O)c2cc(-c3ccc(F)cc3)nc3ccccc23)C1 (stereo unspecified)	7.9µM*	22%	3%	i
COc1cccc(C(=O)N2CCc3c([nH]c4ccccc34)C2c2ccc(SC)cc2)c1 (stereo unspecified)	7.9µM*	nt	-13%	9%
CCC(Sc1nnc(-c2ccc(OC)c(OC)c2)c(-c2ccc(OC)c(OC)c2)n1)C(=O)NC1CCCC1 (stereo unspecified)	-10%	nt	-11%	i
SMILES	GLP-1R inv ag	GLP1R ag	HEK293 tox	PTHR1 agonist
COc1cc2ccccc2cc1C(=O)N(CCN(C)C)c1nc2ccc(C)cc2s1	4µM*	6%	-14%	0%
O=C(Nc1ccccc1)C1C2CCC3C(CCC21)C3(Cl)Cl (stereo unspecified)	6.3µM*	-4%	-16%	-10%[57.5 µM]
CCn1cc(CN2CCC(C(=O)Nc3ccc(Oc4ccccc4F)cc3)CC2)cn1	?	-1%	-11%	-5%
O=C(NNC(=S)NC(=O)c1ccccc1Cl)c1cccc([N+](=O)[O-])c1	1%	2%	-7%	-8%
Cc1cccc(NS(=O)(=O)c2ccc3c(c2)CCN3C(=O)C2CC2)c1C	-19%	3%	-15%	-18%
O=C(/C=C/c1ccc(O)c(O)c1)c1ccccc1O	16%	12%	?	-12%
CCOc1ccc(-c2cc(C(=O)NCCOC)[nH]n2)c(C)c1	3%	7%	7%	-8%
NC(=S)NN=C1c2ccccc2-c2c(F)c(F)c(F)c(F)c21	?	-3%	11µM*	-63%
CCN(CC)CCNC(=O)c1ccc(NC(=O)Nc2cccc3ccccc23)cc1	10µM*	14%	7%	-8%
Cc1ccc(C(=O)N(Cc2ccco2)Cc2ccco2)cc1	-9%	nt	9%	i
COc1cccc(C(=O)Nc2ccc(NC(=O)C(C)(C)C)cn2)c1	13µM*	-11%	-7%	-10%[57.5 µM]
CCOc1ccc2nc(C)cc(Nc3ccccc3OCC)c2c1	?	nt	-33%	i
CC1=C(C(=O)OC2CCCCC2)C(c2ccco2)C2=C(CC(C)(C)CC2=O)N1 (stereo unspecified)	8.9µM*	1%	4%	-17%
Fc1ccc(Nc2nc(NCc3ccco3)c3ccccc3n2)cc1	3.5µM*	2%	?	i
Cc1ccc(CNC(=O)c2sc3nc4n(c(=O)c3c2C)CCCC4)cc1	13%	nt	1%	i
COc1ccc(CNC(=O)CSc2nc(-c3ccc(OC)c(OC)c3)cc(C(F)(F)F)n2)cc1	28%	2%	13%	-18%
COc1ccc(C(O)(c2ccccc2OC)C(CN2CCOCC2)c2ccccc2)cc1 (stereo unspecified)	10µM*	1%	-1%	-28%
O=S(=O)(NCCc1csc2nc(-c3ccccc3)nn12)c1ccc(Oc2ccccc2)cc1	-22%	nt	-10%	-10%
Cc1cc(SCC(=O)N2CCCC2=O)nc2c(C)cccc12	14%	19%	5%	i
CC(C)(C)c1ccc(C2NC(=O)c3n[nH]c(-c4cccs4)c32)cc1 (stereo unspecified)	19%	nt	-16%	i
COc1cc(OC)cc(C(=O)Nc2cccc(-c3cn4ccsc4n3)c2)c1	-24%	nt	-19%	-52%
Cc1nnc(C(C)C)n1C1C[C@H]2CC[C@@H](C1)N2CC[C@H](NC(=O)C1CCC(F)(F)CC1)c1ccccc1 (stereo partly specified)	nt	-2%	nt	nt
Nc1ccc(N)c([N+](=O)[O-])c1	nt	1%[96 µM]	nt	nt
O=C(c1[nH]c2ccccc2c1Sc1ccc(Cl)cc1)N1CCCCC1	10µM*	nt	-1%	-20%
Cc1nnc(N2CCN(C(=O)Nc3cccc(C(F)(F)F)c3)CC2)c2nn(-c3ccccc3)c(C)c12	-7%	nt	-7%	i

Screens from PubChem.
